# Reference: PubChem BioAssay (NCATS)
# “And” between values parts separate entries of the source, which are not always exact repeats. Equal values may be shown once. Unmarked numbers belong to inactive results. Records with an inconclusive call do not appear. Entries that show only a call come without a potency. The source made the active and inactive calls. Unless noted, calls come from the whole dose curve; as a rule, active = well fitted curve in the direction sought with a large enough effect; inconclusive = small, poorly fitted or top-dose-only effect, or another doubt; inactive = no such curve, though single readings can be large; an effect the other way counts as inactive or inconclusive.
# Key:
# [1] = qHTS for small molecule inhibitors of Yes1 kinase: Counter Assay (AID 686950);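 note: no kinase present so only ADP-Glo detection of a fixed ADP amount is tested; luminescence from ADP-Glo reporting ADP in a fixed ATP and ADP mixture; series mostly up to about 77 µM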
# Summary of the method: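 Luminescence read-out from ADP-Glo quantifies a fixed ADP amount (0.02 mM ADP with 0.08 mM ATP) after 60 min at room temperature; signal is normalized between DMSO wells with ATP/ADP and with 0.1 mM ATP alone.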
# [2] = qHTS for compounds that reverse cellular toxicity of Amyloid beta (A-beta) peptide in yeast: LOPAC Validation Assay (AID 720559)
# Summary of the method: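 Here, A-beta-toxic yeast grow with test compounds at 30 C for 48 hr before optical density at 600 nm is recorded; data are normalized against DMSO and the FeCl3-clioquinol control.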
# [3] = qHTS for Activators of Parkin Expression: LOPAC Validation Assay (NLuc Reporter) (AID 720572; note: potency is the fitted concentration of half-maximal effect)
# Summary of the method: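 Parkin promoter-driven FLuc/NLuc neuronal reporter cells; 24 h plating, 7-pt dose response, 24 h at 37 C/5% CO2; FLuc then NanoLuc reagent, 10 min each, luminescence; DMSO/positive control normalized.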
# [4] = biological target: T1, Hexokinase-4 (Homo sapiens) + Glucokinase regulatory protein (Homo sapiens) (UniProt P35557+Q14397); assay: qHTS assay for inhibitors of recombinant human GCK-GKRP interaction: Diaphorase-coupled assay (AID 743205)
# Summary of the method: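 Signal derives from resorufin generated by diaphorase, linked to GCK turnover of glucose (5 mM) and ATP (0.4 mM). Enzyme complex was added after a 20-minute compound preincubation and monitored for 30 minutes.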
# [5] = biological target: Arylsulfatase A (Homo sapiens) (UniProt P15289); assay: qHTS screen for enhancers of Arylsulfatase A (ASA1): LOPAC Validation Assay (AID 720538); settings: outcome: dose series up to 57.5 µM
# Summary of the method: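 Cell-based enhancement test: residual ASA activity in SV40-transformed I179S patient fibroblasts is measured by pNCS turnover (0.5mM final, 14h, room temperature) following 48h compound incubation; higher fluorescence indicates activation.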
# [6] = qHTS for Activators of Parkin Expression: LOPAC Validation Assay (FLuc Reporter) (AID 720573)
# Summary of the method: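 Readout is FLuc luminescence from neuronal reporter cells (Parkin promoter, FLuc plus NLuc) after 24 h compound exposure in dose response. Values normalized to neutral DMSO and positive-control compounds.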
# [7] = qHTS assay for small molecule agonists of the antioxidant response element (ARE) signaling pathway measured by Nrf2-dependant transcriptional activity (AID 720636; active = well fitted curve in the direction sought with a large enough effect in the repeat runs; an effect the other way counts as inactive or inconclusive;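 note: HepG2 cells with an ARE-driven luciferase reporter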)
# Summary of the method: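 Cells: ARE-luc HepG2 with Nrf2-responsive luciferase. Medium contained 1% dialyzed FBS. Compound exposure lasted 16 hr at 37 C and 5% CO2, followed by ONE-Glo luciferase detection.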
# [8] = qHTS assay for small molecule agonists of the antioxidant response element (ARE) signaling pathway measured by Nrf2-dependant transcriptional activity - cell viability counter screen (AID 720653; active = well fitted curve in the direction sought with a large enough effect in the repeat runs; an effect the other way counts as inactive or inconclusive); settings: ARE-bla HepG2 viability, CellTiter-Glo ATP luminescence, 16 h; hits give low values
# Summary of the method: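 Cytotoxicity counter screen: intracellular ATP quantified by CellTiter-Glo luminescence in the same ARE-bla HepG2 plates, after 16 h compound exposure and a 2 h beta-lactamase substrate step.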
# [9] = biological target: T1, Hexokinase-4 (Homo sapiens) + Glucokinase regulatory protein (Homo sapiens); assay: qHTS assay for inhibitors of recombinant human GCK-GKRP interaction: ADP-Glo assay (AID 743206)
# Summary of the method: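 GST-GCK and FLAG-GKRP (15 nM each in the dispensed mix, with 2 uM S6P) react with 0.4 mM ATP and 5 mM glucose (final) in Hepes pH 7.6 for 60 min at room temperature. ADP is measured by ADP-Glo luminescence.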
# [10] = qHTS assay for small molecule antagonists of the retinoid-related orphan receptor gamma (ROR-gamma) signaling pathway - cell viability counter screen (AID 720652; active = well fitted curve in the direction sought with a large enough effect in the repeat runs; an effect the other way counts as inactive or inconclusive;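 note: series mostly up to about 92 µM; compound exposure lasted 16 hr before ATP read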)
# Summary of the method: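 Luminescence from CellTiter-Glo after 30 min at room temperature reported cellular ATP as the cytotoxicity measure. Cells were the CHO reporter line with doxycycline-induced ROR-gamma expression, exposed to compound for 16 hr at 37 C.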
# T1 sequence (P35557 whole entry, looked up): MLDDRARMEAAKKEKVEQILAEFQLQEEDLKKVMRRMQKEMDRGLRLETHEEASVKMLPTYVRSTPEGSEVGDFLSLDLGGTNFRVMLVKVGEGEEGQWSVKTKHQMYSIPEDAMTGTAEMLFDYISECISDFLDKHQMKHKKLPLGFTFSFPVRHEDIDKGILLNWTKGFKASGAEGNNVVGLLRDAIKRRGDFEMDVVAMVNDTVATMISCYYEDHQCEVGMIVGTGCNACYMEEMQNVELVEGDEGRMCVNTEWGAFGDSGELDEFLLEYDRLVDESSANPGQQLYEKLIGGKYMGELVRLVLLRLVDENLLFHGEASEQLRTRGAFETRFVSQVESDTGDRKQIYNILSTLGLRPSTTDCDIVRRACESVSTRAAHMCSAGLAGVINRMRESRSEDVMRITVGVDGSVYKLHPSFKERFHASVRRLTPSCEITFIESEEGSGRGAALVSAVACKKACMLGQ
# T1 sequence (Q14397 whole entry, looked up): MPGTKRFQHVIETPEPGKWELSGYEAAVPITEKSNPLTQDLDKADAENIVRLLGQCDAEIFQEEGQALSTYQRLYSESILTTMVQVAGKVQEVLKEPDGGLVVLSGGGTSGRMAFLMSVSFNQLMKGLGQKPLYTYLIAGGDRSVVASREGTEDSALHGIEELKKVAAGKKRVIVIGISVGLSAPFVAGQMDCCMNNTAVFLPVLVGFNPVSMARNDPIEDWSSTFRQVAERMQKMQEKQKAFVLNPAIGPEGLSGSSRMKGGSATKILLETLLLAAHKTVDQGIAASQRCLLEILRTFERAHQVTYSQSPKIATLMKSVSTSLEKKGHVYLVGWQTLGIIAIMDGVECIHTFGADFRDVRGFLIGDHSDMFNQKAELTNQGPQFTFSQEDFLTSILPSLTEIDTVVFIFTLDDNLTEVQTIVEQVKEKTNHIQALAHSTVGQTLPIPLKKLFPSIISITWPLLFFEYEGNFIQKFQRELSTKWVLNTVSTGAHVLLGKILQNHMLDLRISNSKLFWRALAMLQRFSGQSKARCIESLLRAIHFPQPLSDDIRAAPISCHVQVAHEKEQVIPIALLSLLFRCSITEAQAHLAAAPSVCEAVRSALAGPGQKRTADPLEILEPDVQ
# Sequence of Arylsulfatase A (Homo sapiens) (P15289 whole entry, looked up): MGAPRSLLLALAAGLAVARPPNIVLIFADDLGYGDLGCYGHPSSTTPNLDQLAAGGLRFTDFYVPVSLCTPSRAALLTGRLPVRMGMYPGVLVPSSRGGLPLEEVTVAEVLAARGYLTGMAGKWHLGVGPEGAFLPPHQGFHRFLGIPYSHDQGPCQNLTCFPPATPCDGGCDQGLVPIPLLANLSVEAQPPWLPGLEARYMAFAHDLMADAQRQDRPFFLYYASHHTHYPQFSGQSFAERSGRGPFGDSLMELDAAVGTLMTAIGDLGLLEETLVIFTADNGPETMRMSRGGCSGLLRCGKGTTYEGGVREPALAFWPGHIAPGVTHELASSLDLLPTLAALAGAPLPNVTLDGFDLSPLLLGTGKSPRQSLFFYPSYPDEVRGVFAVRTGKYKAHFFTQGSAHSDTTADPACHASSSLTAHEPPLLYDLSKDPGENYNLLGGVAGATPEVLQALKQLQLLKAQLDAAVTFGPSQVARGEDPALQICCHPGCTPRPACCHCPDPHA
structure (smiles),measurement,setting,value
OC[C@H](Cc1ccccc1)Nc1nc(Oc2ccc3c(c2)CCC3)nc2c1ncn2Cc1ccc(-c2ccccc2)cc1,outcome,[1],inactive
COc1cccc2cc(-c3nc(C4CCC(C(=O)O)CC4)n4ncnc(N)c34)[nH]c12 (stereo unspecified),outcome,[1],inactive
CC(C)OC(=O)C1=CN(C(=O)c2ccc(F)c(F)c2)CC(C)(C)c2c1[nH]c1ccccc21,outcome,[1],inactive
Cc1cc2c(C(C)C)c(O)c(O)c(C=O)c2c(O)c1-c1c(C)cc2c(C(C)C)c(O)c(O)c(C=O)c2c1O,outcome,[1],inactive
same,outcome,[2],inactive
same,Potency,[3],inactive
same,outcome,[4],inactive
Fc1ccc(Cl)cc1-c1nc(Nc2ccncc2)c2nccnc2n1,outcome,[1],inactive
Cc1cc(-c2ccc(CC(=O)Nc3ccc(-c4cccnc4)cc3)cc2)ccn1,outcome,[1],inactive
COc1ccc(CCN2CCN(CCCc3ccccc3)CC2)cc1OC,outcome,[1],inactive
C[C@]12CCC(=O)C=C1CC[C@@H]1[C@@H]2[C@@H](O)C[C@@]2(C)[C@H]1CC[C@]2(O)C(=O)CO,outcome,[5],inactive
same,outcome,[2],inactive
same,Potency,[3],inactive
same,outcome,[6],inactive
same,outcome,[7],inactive
same,max response,[8],-2.33%
same,outcome,[4],inactive
same,outcome,[9],inactive
NC(=O)c1cnccn1,outcome,[5],inactive
same,outcome,[2],inactive
same,Potency,[3],inactive
same,outcome,[6],inactive
same,outcome,[7],inactive
same,outcome,[10],inactive
same,max response,[8],6.82% and 7.56%
same,outcome,[4],inactive
same,outcome,[9],inactive
O=C1CCCC2=C1C(c1[nH]ncc1Cl)N=C(Nc1nc3ccccc3o1)N2 (stereo unspecified),outcome,[1],inactive
O=C(c1cc(Cc2n[nH]c(=O)c3ccccc23)ccc1F)N1CCN(C(=O)C2CC2)CC1,outcome,[1],inactive
Cc1[nH]c(=O)c(C#N)cc1-c1ccc2nccn2c1,outcome,[1],inactive
same,outcome,[5],inactive
same,outcome,[2],inactive
same,Potency,[3],inactive
same,outcome,[6],inactive
same,outcome,[4],inactive
same,outcome,[9],inactive
CC(C)(Sc1ccc(CCN(CCCCC2CCCCC2)C(=O)NC2CCCCC2)cc1)C(=O)O,outcome,[1],inactive
same,outcome,[5],inactive
same,outcome,[2],inactive
same,Potency,[3],inactive
same,outcome,[6],inactive
same,outcome,[7],inactive
same,max response,[8],1.89%
same,outcome,[4],inactive
same,outcome,[9],inactive
CC(=O)Oc1ccccc1C(=O)O,outcome,[5],inactive
same,outcome,[2],inactive
same,Potency,[3],inactive
same,outcome,[6],inactive
same,outcome,[7],inactive
same,outcome,[10],inactive
same,max response,[8],-2.6% and -0.828% and 18.8%
same,outcome,[4],inactive
same,outcome,[9],inactive
CCCCCCCc1ccc(CCc2cccc(O)c2C(=O)O)cc1,outcome,[1],inactive
COc1ccccc1[C@H](c1cccc2ccccc12)[C@@](C)(C#N)C(=O)N1CCC(c2cccc(C(F)(F)F)c2)CC1,outcome,[1],inactive
CCCS(=O)(=O)Nc1ccc(F)c(C(=O)c2c[nH]c3ncc(Cl)cc23)c1F,outcome,[1],inactive
Cc1ccccc1C(OCCN(C)C)c1ccccc1 (stereo unspecified),outcome,[5],inactive
same,outcome,[2],inactive
same,Potency,[3],inactive
same,outcome,[6],inactive
same,outcome,[7],inactive
same,max response,[8],-8.13%
same,outcome,[4],inactive
same,outcome,[9],inactive
CC[C@H](Nc1ncnc2nc[nH]c12)c1nc2cccc(F)c2c(=O)n1-c1ccccc1,outcome,[1],inactive
OC(CN1CCC(Cc2ccc(F)cc2)CC1)c1ccc(Cl)cc1 (stereo unspecified),outcome,[1],inactive
same,outcome,[5],inactive
same,outcome,[2],inactive
same,Potency,[3],inactive
same,outcome,[6],inactive
same,outcome,[4],inactive
same,outcome,[9],inactive
COc1c(Cl)cc2c([nH]c3cnccc32)c1NC(=O)c1cccnc1C,outcome,[1],inactive
O=C(Nc1nc2ccccc2n1CCN1CCOCC1)c1cccc([N+](=O)[O-])c1,outcome,[1],inactive
same,outcome,[5],inactive
same,outcome,[2],inactive
same,Potency,[3],inactive
same,outcome,[4],inactive
same,outcome,[9],inactive
c1ccc(-c2nn3c(c2-c2ccnc4cc(OCCN5CCOCC5)ccc24)CCC3)nc1,outcome,[1],inactive
O=c1[nH]cnc2[nH]ncc12,outcome,[5],inactive
same,outcome,[2],inactive
same,Potency,[3],inactive
same,outcome,[6],inactive
same,outcome,[7],inactive
same,outcome,[10],inactive
same,max response,[8],-4.44%
same,outcome,[4],inactive
same,outcome,[9],inactive
CC(C)C[C@H](NC(=O)[C@@H](O)[C@H](N)Cc1ccccc1)C(=O)O,outcome,[1],inactive
same,outcome,[5],inactive
same,outcome,[2],inactive
same,Potency,[3],inactive
same,outcome,[6],inactive
same,outcome,[4],inactive
same,outcome,[9],inactive
COc1ccccc1-c1cccc(-c2c(O)c3cc(C#N)c(Cl)cc3[nH]c2=O)c1,outcome,[1],inactive
Nc1nc2ccc(OC(F)(F)F)cc2s1,outcome,[1],inactive
same,outcome,[2],inactive
same,Potency,[3],inactive
same,outcome,[4],inactive
same,outcome,[9],inactive
N#CC[C@H](C1CCCC1)n1cc(-c2ncnc3[nH]ccc23)cn1,outcome,[1],inactive
COc1ccc2nc(S(=O)Cc3ncc(C)c(OC)c3C)[nH]c2c1 (stereo unspecified),outcome,[1],inactive
same,max response,[8],1.66%
Nc1ncnc2nc(-c3ccc(N4CCOCC4)nc3)cc(-c3cccc(Br)c3)c12,outcome,[5],inactive
same,outcome,[2],inactive
Cc1c(C)c2c(c(C)c1O)CCC(C)(COc1ccc(CC3SC(=O)NC3=O)cc1)O2 (stereo unspecified),outcome,[1],inactive
same,outcome,[7],inactive
same,max response,[8],5.17%
C/C(=C\C(=O)Nc1ccccc1C(=O)O)c1ccc2ccccc2c1,outcome,[1],inactive
CNCc1ccc(-c2[nH]c3cc(F)cc4c3c2CCNC4=O)cc1,outcome,[1],inactive
CS(=O)(=O)c1ccc(C(=O)Nc2ccc(Cl)c(-c3ccccn3)c2)c(Cl)c1,outcome,[1],inactive
Cc1ccc(-n2nc(C(C)(C)C)cc2NC(=O)Nc2ccc(OCCN3CCOCC3)c3ccccc23)cc1,outcome,[1],inactive
CC(C)(C)NCC(O)c1ccc(O)c(CO)c1 (stereo unspecified),outcome,[5],inactive; inhibitor; fitted 8.4921 uM
same,outcome,[2],inactive
same,Potency,[3],inactive
same,outcome,[6],inactive
CCC(C)N(C)C(=O)c1cc2ccccc2c(-c2ccccc2Cl)n1 (stereo unspecified),outcome,[1],inactive
same,outcome,[5],inactive
same,outcome,[2],inactive
same,Potency,[3],20.6 µM (active)
same,outcome,[6],inactive
same,outcome,[4],inactive
same,outcome,[9],inactive
CCCCNc1cc(C(=O)O)cc(S(N)(=O)=O)c1Oc1ccccc1,outcome,[5],inactive
same,outcome,[2],inactive
same,Potency,[3],inactive
same,outcome,[6],inactive
same,outcome,[4],inactive
same,outcome,[9],inactive
O=C1CCC(N2C(=O)c3ccccc3C2=O)C(=O)N1 (stereo unspecified),outcome,[5],inactive; inhibitor; fitted 0.0301 uM
same,outcome,[2],inactive
same,Potency,[3],inactive
same,outcome,[6],inactive
same,outcome,[7],inactive
same,max response,[8],1.28%
same,outcome,[4],inactive
same,outcome,[9],inactive
C1COC(NC(C2CC2)C2CC2)=N1,outcome,[2],inactive
same,Potency,[3],inactive
same,outcome,[6],inactive
same,outcome,[4],inactive
same,outcome,[9],inactive
OC(CCN1CCCCC1)(c1ccccc1)C1CC2C=CC1C2 (stereo unspecified),outcome,[5],inactive
same,outcome,[2],inactive
same,Potency,[3],inactive
same,outcome,[6],inactive
same,outcome,[4],inactive
same,outcome,[9],inactive
CCOC(=O)N1CCC(=C2c3ccc(Cl)cc3CCc3cccnc32)CC1,outcome,[2],inactive
same,Potency,[3],inactive
same,outcome,[6],inactive
same,outcome,[4],inactive
same,outcome,[9],inactive
